# Measured values from ChEMBL document CHEMBL4888484, “Replenishing the malaria drug discovery pipeline: Screening and hit evaluation of the MMV Hit Generation Library 1 (HGL1) against asexual blood stage Plasmodium falciparum ,using a nano luciferase reporter read-out” (2022).
# In all, about 150,000 compounds went through this assay and about 540 (0.36%) showed an effect of 50% or more. Shown is part of a subset that was picked to be rich in strong results.
# Tested on: Plasmodium falciparum
# Assay: Primary screen in NF54 nanoGlo assay, in single point, at 2uM, 72h; a lower Z score goes with more inhibition
# Assay type: functional, Erythrocyte
# Conditions: timepoint 72 hour
Compound,% Inhibition [%],Z score
CC1(C)CC(C)(C)c2ccccc2CN1,3,-0.41
Cc1cc(N(C)C(=O)c2nccn3ccnc23)ccc1Br,26,-3.49
CC(C)N(Cc1ccccc1)C(=O)Cc1csc(-c2cccnc2)n1,-7,0.9
COc1ccccc1OCC(=O)Nc1cc(C)nn1-c1nc2c(c(=O)[nH]1)CCC2,1,-0.14
CCCC(O)(CCC)CC(=O)N1CCN(C(=O)OCC)CC1,-7,0.63
Cc1ccccc1-n1c(=O)c2sccc2n(CC(=O)Nc2ccc(N(C)C)cc2)c1=O,2,-0.2
COCC(O)CN1CCCC(C(C)C)CC1 (stereo not drawn),-5,0.7
CC(O)CC(C)(C)CNC1CCCc2occc21 (stereo not drawn),36,0.84
Cc1cc(C(=O)N2CCc3cc4ccc3[C@@H]2c2cccc(c2)OCCCNC(=O)c2cc(ccc2O)O4)n(C)n1,-11,1.41
FC(F)(F)[C@H]1CCCN(c2nc(-c3cccnc3)nc3ccccc23)C1,8,-0.64
Nc1c2c(nc3c1cnn3-c1cc(F)cc(F)c1)CCCC2=O,-9,1.23
O=C(Nc1ccc2c(c1)OCCCO2)c1ccco1,29,-3.9
Cc1nccn1C[C@H]1CCCN(C(=O)Cn2cccn2)C1,-3,0.6
CCOc1ccc(-c2cn(Cc3ccncc3)nn2)cc1Cl,-10,2.05
O[C@@H](CN1CCC(c2ccn[nH]2)CC1)C(F)(F)F,27,-3.09
Cc1ccc(C(=O)Nc2cc(C(=O)N3CCCCC3C)cc(C(=O)N3CCCCC3C)c2)cc1 (stereo not drawn),6,-0.87
C[C@@H](C(=O)Nc1nccs1)N1CCCC1,-4,0.56
CC[n+]1c(/C=C/N(C)c2ccccc2)oc2ccc(-c3ccccc3)cc21,88,-9.92
COc1cccc(S(=O)(=O)N2CCC(OCCOCc3ccccc3)CC2)c1,40,-0.89
O=C(O)C1(NCc2cc(-c3ccc(Cl)cc3)no2)CCCC1,11,-1.27
O=C(c1cccc(-c2noc(C3CCC3)n2)c1)N1CCN(c2ccccc2)CC1,-3,0.4
CC(C)C(=O)N(Cc1ccc(-c2ccc(Cl)cc2)o1)[C@H]1CCS(=O)(=O)C1,1,-0.15
CCNC(=O)c1cc(NCCc2nccn2Cc2ccccc2)ccn1,-9,0.95
O=C1CCCN1Cc1ncnn1Cc1ccc2c(c1)OCO2,-4,0.57
CCN1CCN(c2cccc(NC(=O)c3ccc4[nH]c5ccccc5c(=O)c4c3)c2)CC1,92,-9.25

Compound,% Inhibition [%],Z score
CC(C)NC[C@H](O)Cn1c(-c2ccccc2)ccc1-c1ccccc1,8,-1.24
Cc1c(-c2nn(-c3ccccc3)c(-c3cnn(C)c3C)c2Cl)cnn1C,39,-4.45
CCC(=O)NCc1nc2c(n1C)CN(C(=O)c1ccc(CC)cc1)CC2,2,-0.2
OC1=Nc2c(ncn2-c2cccnc2)[C@@H](c2ccc(F)c(F)c2)C1,0,-0.05
CC(C)ONC(=O)CCc1cccc(O)c1,-11,1.21
C[C@@H](CNc1nc(-c2ccccc2)nc2nc(-c3ccc(Cl)cc3)oc12)N1CCCCC1,79,-10.9
COc1cc(C)c(-c2ccc(C(=O)N3CCCCCC3)cc2)cn1,-10,1.56
CC[n+]1ccc(-c2ncc(-c3ccc(C(C)(C)C)cc3)o2)cc1,66,-12.84
Cc1cccc(C(=O)N=C(N)Nc2nc3ccccc3s2)c1,-8,0.72
Cc1cc(C)cc(CCNC(=O)CN(C)S(C)(=O)=O)c1,-4,0.7
N[C@H]1COc2ccc(Br)cc2C1=O,73,0.56
S=c1cc(-c2ccccc2)n(CCCc2ccccc2)c2c1CCCC2,-6,0.85
CC(C)[C@@H](C(=O)NCc1cccc(C(F)(F)F)c1)N1CCCS1(=O)=O,-4,0.83
Cc1nc(CC(=O)NC[C@H](O)COc2ccc(F)cc2)cs1,-3,0.65
NS(=O)(=O)c1cnc(N[C@H]2CCc3ccc(F)cc32)s1,-3,0.33
C[C@H](NCc1ccccc1CN1CCOCC1)C(=O)Nc1cccc2ccccc12,-7,1.29
O=c1[nH]nc(-c2ccc(Cl)cc2)c2cn(-c3ccc(Cl)cc3)nc12,-14,1.65
COC(=O)C1=C(c2ccccc2)S/C(=C2/C(=S)C(C)(C)Nc3ccc(C)cc32)S1,-8,0.99
CC(C)(C)c1cc(CN2CCC3(CC2)[C@H](O)C[C@@H]3O)n[nH]1,-1,0.15
O=C(O)c1cccc(-c2noc(C3CC3)n2)c1,11,-1.45
CCC1(N2CCOCC2)CCN(c2ncc(C(F)(F)F)s2)CC1,12,-1.55
C[C@H](NC(=O)C1=NN(C)C(=O)CC1)c1ccc2c(c1)OCCO2,-13,1.49
C[C@@H]1CN(CCCCO)CCN1C(=O)OC(C)(C)C,-1,0.08
COC(=O)c1ccc(C)c(OCc2cn3ccccc3c2C#N)c1,-17,2.14
CN(C)c1nc(N)cc(-c2ccc(-n3cccn3)cc2)n1,-1,0.21

Compound,% Inhibition [%],Z score
CC(=O)c1cccc(-c2ccc3c(cnn3CC(=O)Nc3ccnn3C)c2)c1,-12,1.94
CNS(=O)(=O)CC1CCCN1CC1CCC(C)O1 (stereo not drawn),-5,0.75
CCCCN1C(=O)[C@](NS(=O)(=O)c2ccc(NC(C)=O)cc2)(C(F)(F)F)C(C(C)=O)=C1C,-7,0.92
CCOC(=O)C1CCCN(C2CCN(C(=O)CCC3(Cc4ccc(C)cc4)CCC(=O)N3)CC2)C1 (stereo not drawn),-5,0.68
CN(Cc1ccc(-c2ccccc2)cc1)c1cc([C@H]2C[C@@H](N)C2)nc(N)n1,64,-8.85
COc1ccccc1Cn1cnc2c1c(=O)n(C1CCCCC1)c(=O)n2-c1ccccc1Cl,69,-6.45
COc1cc(C(=O)NCC2(C)CCCCCC2)on1,-5,0.52
COc1ccc(-c2c(C(F)(F)F)n[nH]c2-c2ccc(OCc3ccccc3F)cc2O)cc1,79,-11.69
Cc1ccc(C(=O)N2CCCC[C@H]2c2nnc(-c3ccncc3)[nH]2)cn1,-12,2.36
CN(Cc1ccsc1)C(=O)c1cc2ccccc2[nH]1,58,-6.32
CN1CC[C@H](c2nc3cc(F)ccc3[nH]2)C1,-1,0.12
c1ccc(-c2nc(C[n+]3ccc4c(c3)CCCC4)cs2)cc1,63,-6.15
Cc1cc(-c2cncc(CN3CCCCC3)c2)ccc1F,50,-1.27
Cc1ccc(OCC(=O)Nc2noc(-c3ccc(F)cc3)n2)cc1,-8,1.23
CC(C)(C)OC(=O)N1CC2CC(=O)CC1C2 (stereo not drawn),3,-0.39
O=C(Cc1ccccc1)N1CCN(c2cc(N3CCCC3)ncn2)CC1,-8,0.94
Cc1cc(=O)[nH]c(-n2nc(C3CC3)cc2NC(=O)C(C)(C)Oc2ccc(Cl)cc2)n1,84,-15.44
COc1ccc(S(=O)(=O)N2CCC(n3cnnc3C)CC2)cc1Cl,-11,1.63
NC(=O)C1CCN(C(=O)Cc2ccc(-c3ccccc3)cc2)CC1,-4,0.36
NC(=NCc1cccc2cccnc12)N1CCN(c2nccs2)CC1,57,-10.38
COc1ccccc1CN1Cc2ccccc2O[C@@H](C)C1=O,-5,0.61
Cc1ccc(Cc2nnc(NC(=O)Cc3ccccc3Cl)o2)c(C)c1,-13,1.44
COC(=O)c1ccc(C)c(NC(=O)c2cn(C)cn2)c1O,-2,0.17
O=S(=O)(c1cccnc1)N1CC[C@H](Oc2ccncc2Cl)C1,-6,1.14
